According to PubChem BioAssay (EPA / NIEHS):
Results filed as inconclusive are left out. Calls of active or inactive are those of the source. The calls were made as follows, unless noted: active = hit-call score of the fitted dose curve at least 0.9, where 1 is the maximum; inactive = score below 0.9.

What was measured:
[1] = biological target: Estrogen-related receptor gamma (Homo sapiens) (UniProt P62508); test: ATG_ERRg_TRANS: Attagene TRANS-FACTORIAL HepG2 Assay for human Estrogen-Related Receptor gamma (ERRg) (AID 2282977; active = hit-call score of the fitted dose curve at least 0.9, where 1 is the maximum;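 also: hits increase reporter signal over DMSO so potencies reflect activators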); settings: HepG2 Attagene TRANS reporter, ERRg transactivation
How it was run: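 HepG2 cells transiently transfected with multiplexed GAL4-UAS reporter units and chimeric NR-Gal4 constructs were exposed to test chemicals for 24 h. Reporter mRNA was measured by RT-PCR, 6-FAM primer extension, HpaI digestion and capillary electrophoresis; gain-of-signal versus DMSO.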

[2] = biological target: Glucocorticoid receptor (Homo sapiens) (UniProt P04150); test: ATG_GR_TRANS: Attagene TRANS-FACTORIAL HepG2 Assay for human Glucocorticoid Receptor (GR) (AID 2282978; active = hit-call score of the fitted dose curve at least 0.9, where 1 is the maximum;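 also: activators score as hits since higher reporter transcript over DMSO is fitted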); settings: HepG2 Attagene TRANS GR reporter, mRNA transcription
Sequence of Glucocorticoid receptor (Homo sapiens) (P04150 whole entry, looked up, the tested form may be a part): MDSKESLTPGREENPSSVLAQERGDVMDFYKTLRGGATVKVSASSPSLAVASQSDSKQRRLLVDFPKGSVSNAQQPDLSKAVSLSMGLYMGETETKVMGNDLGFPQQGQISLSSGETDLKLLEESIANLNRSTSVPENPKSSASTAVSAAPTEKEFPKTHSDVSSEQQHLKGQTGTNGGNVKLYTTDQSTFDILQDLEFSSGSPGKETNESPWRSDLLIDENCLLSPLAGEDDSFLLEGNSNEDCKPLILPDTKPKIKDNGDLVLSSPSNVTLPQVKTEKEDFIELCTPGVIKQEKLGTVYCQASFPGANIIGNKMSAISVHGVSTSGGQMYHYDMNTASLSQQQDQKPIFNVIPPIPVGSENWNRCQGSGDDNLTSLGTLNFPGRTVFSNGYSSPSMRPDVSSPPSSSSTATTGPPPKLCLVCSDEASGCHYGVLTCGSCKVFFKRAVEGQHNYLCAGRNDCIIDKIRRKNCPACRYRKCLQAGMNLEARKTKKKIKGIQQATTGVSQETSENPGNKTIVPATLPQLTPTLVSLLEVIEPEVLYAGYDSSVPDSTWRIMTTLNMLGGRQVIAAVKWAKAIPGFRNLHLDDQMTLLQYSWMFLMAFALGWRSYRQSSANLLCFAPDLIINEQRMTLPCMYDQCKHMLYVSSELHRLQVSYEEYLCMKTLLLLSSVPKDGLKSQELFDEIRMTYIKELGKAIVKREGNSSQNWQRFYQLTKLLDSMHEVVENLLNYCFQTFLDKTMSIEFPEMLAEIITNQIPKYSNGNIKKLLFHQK
How it was run: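 Transiently transfected HepG2 cells express chimeric NR-GAL4 proteins acting on GAL4-UAS reporter units. Compounds are applied for 24 h. mRNA induction over DMSO is measured by capillary electrophoresis.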

[3] = biological target: Bile acid receptor (Homo sapiens) (UniProt Q96RI1); test: ATG_FXR_TRANS: Attagene TRANS-FACTORIAL HepG2 Assay for Farnesoid X Receptor (FXR) (AID 2282979; active = hit-call score of the fitted dose curve at least 0.9, where 1 is the maximum;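 also: hits raise reporter mRNA above DMSO so AC50 marks FXR activation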); settings: HepG2 Attagene TRANS FXR-GAL4 reporter transcription
Sequence of Bile acid receptor (Homo sapiens) (Q96RI1 whole entry, looked up, the tested form may be a part): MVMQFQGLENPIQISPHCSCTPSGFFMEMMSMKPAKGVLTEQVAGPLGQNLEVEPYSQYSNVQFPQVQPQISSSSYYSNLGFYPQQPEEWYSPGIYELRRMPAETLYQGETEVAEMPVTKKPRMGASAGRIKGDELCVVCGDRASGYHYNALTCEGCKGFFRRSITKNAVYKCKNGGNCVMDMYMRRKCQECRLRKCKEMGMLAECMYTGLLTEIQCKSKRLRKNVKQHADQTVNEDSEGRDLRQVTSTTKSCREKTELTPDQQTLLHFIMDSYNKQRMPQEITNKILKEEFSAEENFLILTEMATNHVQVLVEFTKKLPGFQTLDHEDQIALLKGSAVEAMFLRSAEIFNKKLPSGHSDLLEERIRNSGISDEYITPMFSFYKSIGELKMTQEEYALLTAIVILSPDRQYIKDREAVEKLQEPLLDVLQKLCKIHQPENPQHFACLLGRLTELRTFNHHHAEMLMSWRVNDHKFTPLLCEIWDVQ
How it was run: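 HepG2 cells transiently transfected with reporter constructs in which a chimeric FXR-GAL4 protein drives a GAL4-UAS reporter; 24 h compound exposure. Reporter mRNA measured by RT-PCR, FAM labelling, HpaI digestion and capillary electrophoresis; gain-of-signal versus DMSO.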

[4] = biological target: Oxysterols receptor LXR-alpha (Homo sapiens) (UniProt Q13133); test: ATG_LXRa_TRANS: Attagene TRANS-FACTORIAL HepG2 Assay for human Liver X Receptor alpha (LXRa) (AID 2282980; active = hit-call score of the fitted dose curve at least 0.9, where 1 is the maximum); settings: HepG2 Attagene TRANS reporter, LXRa transactivation
Sequence of Oxysterols receptor LXR-alpha (Homo sapiens) (Q13133 whole entry, looked up, the tested form may be a part): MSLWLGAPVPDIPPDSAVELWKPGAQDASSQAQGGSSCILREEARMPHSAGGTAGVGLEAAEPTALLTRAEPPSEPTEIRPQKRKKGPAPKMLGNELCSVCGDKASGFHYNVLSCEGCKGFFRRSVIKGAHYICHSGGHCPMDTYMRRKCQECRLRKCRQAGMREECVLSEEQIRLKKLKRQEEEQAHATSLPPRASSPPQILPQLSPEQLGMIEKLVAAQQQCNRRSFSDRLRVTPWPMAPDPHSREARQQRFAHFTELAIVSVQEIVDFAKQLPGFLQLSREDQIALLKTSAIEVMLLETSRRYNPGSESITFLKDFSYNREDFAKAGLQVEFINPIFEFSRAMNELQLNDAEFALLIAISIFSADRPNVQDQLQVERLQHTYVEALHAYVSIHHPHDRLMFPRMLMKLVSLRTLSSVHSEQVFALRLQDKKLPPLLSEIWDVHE
How it was run: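 HepG2 cells were transiently transfected with multiplexed reporter units driven by chimeric LXRa–GAL4 fusion proteins, then dosed for 24 h. Reporter mRNA was quantified by RT-PCR, fluorescent labelling and capillary electrophoresis; gain of signal fitted against DMSO baseline.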

[5] = biological target: Oxysterols receptor LXR-beta (Homo sapiens) (UniProt P55055); test: ATG_LXRb_TRANS: Attagene TRANS-FACTORIAL HepG2 Assay for human Liver X Receptor beta (LXRb) (AID 2282981; active = hit-call score of the fitted dose curve at least 0.9, where 1 is the maximum); settings: HepG2 Attagene TRANS GAL4-LXRb reporter, mRNA
Sequence of Oxysterols receptor LXR-beta (Homo sapiens) (P55055 whole entry, looked up, the tested form may be a part): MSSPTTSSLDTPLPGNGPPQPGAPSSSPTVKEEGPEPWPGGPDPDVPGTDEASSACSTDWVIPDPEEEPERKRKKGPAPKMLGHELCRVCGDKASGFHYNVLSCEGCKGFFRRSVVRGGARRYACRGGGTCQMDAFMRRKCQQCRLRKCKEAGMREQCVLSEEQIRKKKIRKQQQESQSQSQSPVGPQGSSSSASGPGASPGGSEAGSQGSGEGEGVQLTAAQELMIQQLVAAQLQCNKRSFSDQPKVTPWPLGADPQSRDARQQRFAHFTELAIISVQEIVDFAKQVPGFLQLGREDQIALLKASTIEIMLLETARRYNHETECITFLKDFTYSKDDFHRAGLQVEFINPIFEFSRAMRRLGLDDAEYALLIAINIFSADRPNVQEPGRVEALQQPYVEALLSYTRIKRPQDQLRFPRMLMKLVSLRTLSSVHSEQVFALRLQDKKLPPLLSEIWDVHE
How it was run: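 HepG2 cells transiently transfected with multiple reporter transcription units carrying chimeric NR-Gal4 proteins acting on GAL4-UAS reporters; compound exposure 24 h. Reporter mRNA quantified by RT-PCR, 6-FAM labelling, HpaI digestion and capillary electrophoresis; gain of signal versus DMSO.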

[6] = biological target: Hepatocyte nuclear factor 4-alpha (Homo sapiens) (UniProt P41235); test: ATG_HNF4a_TRANS: Attagene TRANS-FACTORIAL HepG2 Assay for human Hepatocyte Nuclear Factor 4 alpha (HNF4a) (AID 2282982; active = hit-call score of the fitted dose curve at least 0.9, where 1 is the maximum); settings: HepG2 HNF4a transactivation reporter, mRNA readout
Sequence of Hepatocyte nuclear factor 4-alpha (Homo sapiens) (P41235 whole entry, looked up, the tested form may be a part): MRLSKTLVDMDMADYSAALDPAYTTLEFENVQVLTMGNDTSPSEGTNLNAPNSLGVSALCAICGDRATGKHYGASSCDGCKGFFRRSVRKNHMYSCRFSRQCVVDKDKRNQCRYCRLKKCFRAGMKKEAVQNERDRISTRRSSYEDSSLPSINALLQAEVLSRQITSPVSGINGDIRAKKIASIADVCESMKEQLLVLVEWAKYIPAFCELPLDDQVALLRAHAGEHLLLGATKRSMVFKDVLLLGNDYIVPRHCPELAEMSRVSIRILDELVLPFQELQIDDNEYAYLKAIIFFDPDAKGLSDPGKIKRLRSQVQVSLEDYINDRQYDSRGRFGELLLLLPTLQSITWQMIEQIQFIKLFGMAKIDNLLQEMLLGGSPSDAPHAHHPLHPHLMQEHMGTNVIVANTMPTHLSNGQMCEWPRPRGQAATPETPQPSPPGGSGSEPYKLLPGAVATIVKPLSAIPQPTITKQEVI
How it was run: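 HepG2 cells transiently transfected with multiplexed GAL4-UAS reporter units responsive to chimeric NR-GAL4 proteins; compound exposure 24 h. Reporter mRNA quantified by RT-PCR, 6-FAM labelling, HpaI digestion and capillary electrophoresis; gain of signal versus DMSO baseline.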

[7] = biological target: Transcriptional activator Myb (Homo sapiens) (UniProt P10242); test: ATG_Myb_CIS: Attagene CIS-FACTORIAL HepG2 Assay for human Myeloblastosis (Myb) Proto-Oncogene Transcription Factor (AID 2282986); settings: HepG2 Attagene CIS-FACTORIAL Myb reporter transcription; actives raise or lower the signal
Sequence of Transcriptional activator Myb (Homo sapiens) (P10242 whole entry, looked up): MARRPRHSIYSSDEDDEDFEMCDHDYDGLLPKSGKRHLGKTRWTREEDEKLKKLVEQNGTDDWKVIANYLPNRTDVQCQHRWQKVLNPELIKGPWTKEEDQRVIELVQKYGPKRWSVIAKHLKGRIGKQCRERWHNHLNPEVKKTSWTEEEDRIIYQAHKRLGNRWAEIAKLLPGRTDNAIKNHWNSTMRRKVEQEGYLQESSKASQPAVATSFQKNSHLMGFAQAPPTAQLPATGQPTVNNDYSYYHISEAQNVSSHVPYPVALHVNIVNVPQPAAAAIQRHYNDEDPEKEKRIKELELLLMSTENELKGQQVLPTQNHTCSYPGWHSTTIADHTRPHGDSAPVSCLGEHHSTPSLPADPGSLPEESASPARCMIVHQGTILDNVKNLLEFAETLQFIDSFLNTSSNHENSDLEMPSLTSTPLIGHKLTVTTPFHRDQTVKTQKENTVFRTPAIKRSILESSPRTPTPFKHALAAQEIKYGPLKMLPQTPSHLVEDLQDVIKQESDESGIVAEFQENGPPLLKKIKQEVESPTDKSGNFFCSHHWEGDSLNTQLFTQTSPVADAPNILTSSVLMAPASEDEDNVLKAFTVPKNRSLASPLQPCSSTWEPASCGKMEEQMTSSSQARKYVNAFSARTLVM
How it was run: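 Using HepG2 liver cells bearing transiently transfected cis-promoter reporter constructs, the assay measures induction or loss of reporter mRNA after 24 hours of dosing. Detection used fluorescently labeled RT-PCR products separated by capillary electrophoresis.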

[8] = biological target: Nuclear respiratory factor 1 (Homo sapiens) (UniProt Q16656); test: ATG_NRF1_CIS: Attagene CIS-FACTORIAL HepG2 Assay for human Nuclear Respiratory Factor 1 (NRF1) Orphan Gene (AID 2282987); settings: HepG2 NRF1 cis-element reporter, Attagene multiplex; actives raise or lower the signal
Sequence of Nuclear respiratory factor 1 (Homo sapiens) (Q16656 whole entry, looked up): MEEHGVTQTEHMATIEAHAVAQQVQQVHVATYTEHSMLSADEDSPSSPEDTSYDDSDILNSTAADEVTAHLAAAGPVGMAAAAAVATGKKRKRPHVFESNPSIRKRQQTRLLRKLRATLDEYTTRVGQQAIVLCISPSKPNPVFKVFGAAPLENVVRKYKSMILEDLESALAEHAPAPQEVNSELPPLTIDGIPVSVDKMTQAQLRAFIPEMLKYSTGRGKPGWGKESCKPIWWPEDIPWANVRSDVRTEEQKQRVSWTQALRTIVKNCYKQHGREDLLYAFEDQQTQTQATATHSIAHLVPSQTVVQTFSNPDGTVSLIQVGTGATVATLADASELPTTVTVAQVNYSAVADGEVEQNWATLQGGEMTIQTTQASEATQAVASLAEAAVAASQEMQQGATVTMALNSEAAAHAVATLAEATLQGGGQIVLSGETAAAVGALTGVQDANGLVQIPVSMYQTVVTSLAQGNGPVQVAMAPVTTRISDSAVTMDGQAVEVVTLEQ
How it was run: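 Reporter mRNA induction or loss in HepG2 cells after 24 h dosing; cis-regulated reporter constructs report endogenous transcription-factor activity. Quantified by RT-PCR/capillary electrophoresis fluorescence, DMSO-referenced.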

[9] = ATG_NFI_CIS: Attagene CIS-FACTORIAL HepG2 Assay for human Nuclear Factor I (NFI) (AID 2282989); settings: HepG2 cis-regulatory reporter, NFI response element transcription; actives raise or lower the signal
How it was run: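 Reporter transcripts were measured by RT-PCR with fluorescent primer extension and capillary electrophoresis 24 h post-treatment. HepG2 cells carried transiently transfected cis-regulated reporter constructs reporting endogenous factor activity; gain or loss fitted against DMSO baseline.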

[10] = biological target: Myc proto-oncogene protein (Homo sapiens) (UniProt P01106); test: ATG_Myc_CIS: Attagene CIS-FACTORIAL HepG2 Assay for human Myelocytomatosis (Myc) Proto-Oncogene Transcription Factor (AID 2282990); settings: HepG2, Attagene cis-reporter transcription factor activity; actives raise or lower the signal
Sequence of Myc proto-oncogene protein (Homo sapiens) (P01106 whole entry, looked up): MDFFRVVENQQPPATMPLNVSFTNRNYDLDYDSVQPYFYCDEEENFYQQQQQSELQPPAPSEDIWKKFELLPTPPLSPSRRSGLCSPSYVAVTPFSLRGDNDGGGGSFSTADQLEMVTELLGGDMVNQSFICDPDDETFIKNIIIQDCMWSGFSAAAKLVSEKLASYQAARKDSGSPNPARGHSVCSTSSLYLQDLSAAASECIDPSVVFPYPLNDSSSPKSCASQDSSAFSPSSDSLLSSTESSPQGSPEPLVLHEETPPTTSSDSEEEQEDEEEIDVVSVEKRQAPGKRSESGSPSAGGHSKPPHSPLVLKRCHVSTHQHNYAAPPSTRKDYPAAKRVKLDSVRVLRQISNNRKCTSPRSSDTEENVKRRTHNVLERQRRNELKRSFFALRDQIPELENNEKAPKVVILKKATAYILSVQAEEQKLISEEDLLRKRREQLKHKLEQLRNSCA
How it was run: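 Multiplexed cis-reporter transcription in HepG2 cells after 24 h chemical treatment. Reporter mRNA measured by RT-PCR and capillary electrophoresis fluorescence; activity fitted bidirectionally against DMSO control.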

[11] = ATG_NRF2_ARE_CIS: Attagene CIS-FACTORIAL HepG2 Assay for human Nuclear Factor Erythroid 2 Related Factor 2 (NFR2) response to Antioxidant Response Elements (ARE) (AID 2282992); settings: HepG2 Attagene ARE/NRF2 reporter, transcription factor activity; actives raise or lower the signal
How it was run: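 Multiplexed reporter mRNA profiling in HepG2 after a 24 h chemical exposure. Curves fitted in both directions relative to DMSO negative control.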

[12] = ATG_Oct_MLP_CIS: Attagene CIS-FACTORIAL HepG2 Assay for human Octamer-Binding Transcription Factor (Oct) (AID 2282993); settings: HepG2 Attagene cis-factorial Oct reporter, mRNA; actives raise or lower the signal
How it was run: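 Readout is reporter transcript level from RT-PCR with fluorescent primer extension and capillary electrophoresis, fitted in both directions against DMSO. Transfected HepG2 reporter units report endogenous factor activity after 24 h dosing.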

[13] = biological target: Cellular tumor antigen p53 (Homo sapiens) (UniProt P04637); test: ATG_p53_CIS: Attagene CIS-FACTORIAL HepG2 Assay for human p53 Transcription Factor (AID 2282994); settings: HepG2 p53 cis-element reporter, Attagene mRNA; actives raise or lower the signal
Sequence of Cellular tumor antigen p53 (Homo sapiens) (P04637 whole entry, looked up): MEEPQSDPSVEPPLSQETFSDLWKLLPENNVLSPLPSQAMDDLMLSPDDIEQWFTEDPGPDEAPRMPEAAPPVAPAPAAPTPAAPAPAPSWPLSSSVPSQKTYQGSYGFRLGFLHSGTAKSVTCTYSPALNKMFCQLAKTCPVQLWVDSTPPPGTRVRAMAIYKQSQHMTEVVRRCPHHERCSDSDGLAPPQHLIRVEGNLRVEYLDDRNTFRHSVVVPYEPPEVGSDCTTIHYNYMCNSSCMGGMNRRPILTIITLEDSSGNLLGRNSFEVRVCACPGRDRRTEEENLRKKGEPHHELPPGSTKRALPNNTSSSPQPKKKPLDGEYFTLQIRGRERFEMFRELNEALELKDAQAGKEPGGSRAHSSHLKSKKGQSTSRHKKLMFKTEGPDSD
How it was run: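 Multiplexed reporter mRNA assay in human HepG2 liver cells; cis-regulated units report endogenous factor activity. Values come from bidirectional curve fitting against DMSO negative control after 24 h treatment.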

[14] = biological target: Nuclear receptor subfamily 4 group A member 2 (Homo sapiens) (UniProt P43354); test: ATG_NURR1_TRANS: Attagene TRANS-FACTORIAL HepG2 Assay for human Nuclear Receptor Related Protein 1 (NURR1) (AID 2282985; active = hit-call score of the fitted dose curve at least 0.9, where 1 is the maximum); settings: HepG2 Attagene TRANS reporter, mRNA readout
How it was run: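 HepG2 cells transiently transfected with GAL4-UAS reporter units and chimeric NR-Gal4 constructs; chemical exposure 24 h. Reporter mRNA quantified by RT-PCR, fluorescent labelling and capillary electrophoresis; gain of signal fitted relative to DMSO baseline.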

[15] = ATG_NF_kB_CIS: Attagene CIS-FACTORIAL HepG2 Assay for human Nuclear Factor Kappa B (NF-kB) (AID 2282991); settings: HepG2 Attagene cis-factorial NF-kB reporter mRNA; actives raise or lower the signal
How it was run: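 DMSO served as negative control and baseline for bidirectional curve fitting. Transiently transfected HepG2 cells were dosed for 24 h, then reporter transcripts were measured by RT-PCR with capillary electrophoresis detection.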

[16] = ATG_M_06_TRANS: Attagene TRANS-FACTORIAL HepG2 Assay for M06 Transcription Factor (Internal Marker) (AID 2282983; active = hit-call score of the fitted dose curve at least 0.9, where 1 is the maximum); settings: HepG2 Attagene TRANS M06 internal marker reporter
How it was run: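 HepG2 cells transiently transfected with multiplexed GAL4-UAS reporter transcription units; after 24 h compound exposure, reporter mRNA measured by RT-PCR, FAM-labelled primer extension, HpaI digestion and capillary electrophoresis. Gain-of-signal fitted versus DMSO baseline; background control readout.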

[17] = ATG_M_32_TRANS: Attagene TRANS-FACTORIAL HepG2 Assay for M32 Transcription Factor (Internal Marker) (AID 2282984; active = hit-call score of the fitted dose curve at least 0.9, where 1 is the maximum); settings: HepG2 Attagene TRANS M32 internal marker reporter
How it was run: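 HepG2 cells transiently transfected with multiple GAL4-UAS reporter transcription units, dosed for 24 hours; reporter mRNA quantified by RT-PCR, 6-FAM primer extension, HpaI digestion and capillary electrophoresis. Gain-of-signal fitted versus DMSO baseline; internal background-control marker.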

[18] = BSK_3C_TissueFactor: BioMAP Diversity Plus: 3C Assay for Tissue Factor Biomarker Activity (AID 2282997); settings: BioMAP 3C HUVEC, tissue factor biomarker readout; actives raise or lower the signal
How it was run: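 Primary human umbilical vein endothelial cells in the 3C system were exposed to test chemical for 24 h, then Tissue Factor measured by ELISA. Activity was fitted bidirectionally against DMSO as negative control and baseline.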

[19] = BSK_3C_uPAR: BioMAP Diversity Plus: 3C Assay for Urokinase-type plasminogen activator receptor (uPAR) Biomarker Activity (AID 2282998); settings: BioMAP 3C HUVEC, uPAR biomarker ELISA; actives raise or lower the signal
How it was run: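 Cell-surface uPAR on HUVEC (3C system) read by ELISA at 24 h post-treatment, with DMSO as baseline and fitting in both directions. Parallel cultures stained with SRB to flag overt cytotoxicity.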

[20] = BSK_3C_VCAM1: BioMAP Diversity Plus: 3C Assay for Vascular cell adhesion molecule 1 (VCAM1) Biomarker Activity (AID 2282999); settings: BioMAP 3C HUVEC, VCAM1 ELISA, cytokine-stimulated; actives raise or lower the signal
How it was run: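 Human umbilical vein endothelial cells were dosed with compound for 24 h, after which cell-surface VCAM-1 was quantified by ELISA. Bidirectional curve fitting used DMSO as negative control and activity baseline.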

Measured: AC50

COC(=O)CC(C)CCC=C(C)C (stereo not drawn)
not listed: [14] | [15] | [16] | [17] | [18] | [19] | [20]
inactive: all other assays above

CC1=CP(=O)(c2ccccc2)CC1 (stereo not drawn)
not listed: [4] | [5] | [6] | [16] | [17] | [18] | [19] | [20]
inactive: all other assays above

C=Cc1ccc(OC(C)=O)cc1
active: [11] 6.87 µM | [12] 55.4 µM
not listed: [3] | [4] | [5] | [7] | [18] | [19] | [20]
inactive: all other assays above

Fc1ccc(Br)cc1
not listed: [3] | [6] | [16] | [17]
inactive: all other assays above

C=C(C)C1CC=C(C)C(OC(C)=O)C1 (stereo not drawn)
inactive: [1] | [2] | [6] | [17] | [7] | [8] | [9] | [10] | [11] | [13]

Cn1ccnc1
not listed: [5] | [16] | [18] | [19] | [20]
inactive: all other assays above

O=C(O)c1cc(O)c2ccccc2c1O
active: [14] 1.1 µM | [7] 57.4 µM | [10] 43.6 µM | [11] 7.34 µM
not listed: [3] | [15] | [18] | [19] | [20]
inactive: all other assays above

CC1C(C)(C)C2=C(C(=O)CCC2)C1(C)C (stereo not drawn)
not listed: [3] | [6] | [16] | [17] | [18] | [19] | [20]
inactive: all other assays above

CCC1(C)C(=O)N(Cl)C(=O)N1Cl (stereo not drawn)
active: [9] 60.6 µM | [11] 27.1 µM | [12] 27.4 µM
not listed: [3] | [4] | [5] | [16]
inactive: all other assays above
